# The supplement of paper PMC4466140
# What was measured:
# Assay in all cases: SPOT peptide array binding signal intensity (averaged, normalized) (arbitrary units (background-subtracted, floor 0; scale differs between SH3 domains)); higher = stronger binding of the SH3 domain to the peptide
# AgAbp1 = molecular target: AgAbp1
# Method in brief: (§1)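 Binding signal is given in arbitrary units that differ between domains and is the normalized, background-subtracted spot intensity averaged across replicates. Each GST-SH3 fusion from one of four yeast species was made in E. coli BL21(DE3), purified on glutathione Sepharose and incubated at 10 μg/ml overnight at 4°C on cellulose-bound synthetic 15-mer peptides in which cysteines were replaced by serines. Detection used anti-GST antibody, an HRP anti-mouse secondary and luminol, followed by imaging and Genespotter quantification.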
# AgBbc1 = molecular target: AgBbc1
# Method in brief: as §1
# AgBem1-D1 = molecular target: AgBem1-D1
# Method in brief: as §1
# AgBzz1-D1 = molecular target: AgBzz1-D1
# Method in brief: as §1
# AgBzz1-D2 = molecular target: AgBzz1-D2
# Method in brief: as §1
# AgCyk3 = molecular target: AgCyk3
# Method in brief: as §1
# AgFus1 = molecular target: AgFus1
# Method in brief: as §1
# AgHof1 = molecular target: AgHof1
# Method in brief: as §1
# AgHse1 = molecular target: AgHse1
# Method in brief: as §1
# AgLsb1 = molecular target: AgLsb1
# Method in brief: as §1
# AgLsb4 = molecular target: AgLsb4
# Method in brief: as §1
# AgMyo5 = molecular target: AgMyo5
# Method in brief: as §1
# AgNbp2 = molecular target: AgNbp2
# Method in brief: as §1
# AgRvs167 = molecular target: AgRvs167
# Method in brief: as §1
# AgSho1 = molecular target: AgSho1
# Method in brief: as §1
# AgSla1-D1-D2 = molecular target: AgSla1-D1-D2
# Method in brief: as §1
# AgSla1-D3 = molecular target: AgSla1-D3
# Method in brief: as §1
# CaAbp1-D1 = molecular target: CaAbp1-D1
# Method in brief: as §1
# CaAbp1-D2 = molecular target: CaAbp1-D2
# Method in brief: as §1
# CaBbc1 = molecular target: CaBbc1
# Method in brief: as §1
# CaBem1-D1 = molecular target: CaBem1-D1
# Method in brief: as §1
# CaBzz1-D1 = molecular target: CaBzz1-D1
# Method in brief: as §1
# CaBzz1-D2 = molecular target: CaBzz1-D2
# Method in brief: as §1
# CaCyk3 = molecular target: CaCyk3
# Method in brief: as §1
# CaFus1 = molecular target: CaFus1
# Method in brief: as §1
# CaHof1 = molecular target: CaHof1
# Method in brief: as §1
# CaHse1 = molecular target: CaHse1
# Method in brief: as §1
# CaLsb1 = molecular target: CaLsb1
# Method in brief: as §1
# CaLsb4 = molecular target: CaLsb4
# Method in brief: as §1
# CaMyo5 = molecular target: CaMyo5
# Method in brief: as §1
# CaNbp2 = molecular target: CaNbp2
# Method in brief: as §1
# CaRvs167 = molecular target: CaRvs167
# Method in brief: as §1
# CaRvs167-3 = molecular target: CaRvs167-3
# Method in brief: as §1
# CaSho1 = molecular target: CaSho1
# Method in brief: as §1
# CaSla1-D1-D2 = molecular target: CaSla1-D1-D2
# Method in brief: as §1
# CaSla1-D3 = molecular target: CaSla1-D3
# Method in brief: as §1
# ScAbp1 = molecular target: ScAbp1
# Method in brief: as §1
# ScBbc1 = molecular target: ScBbc1
# Method in brief: as §1
# ScBem1-D1 = molecular target: ScBem1-D1
# Method in brief: as §1
# ScBzz1-D1 = molecular target: ScBzz1-D1
# Method in brief: as §1
# ScBzz1-D2 = molecular target: ScBzz1-D2
# Method in brief: as §1
# ScCyk3 = molecular target: ScCyk3
# Method in brief: as §1
# ScFus1 = molecular target: ScFus1
# Method in brief: as §1
# ScHof1 = molecular target: ScHof1
# Method in brief: as §1
# ScHse1 = molecular target: ScHse1
# Method in brief: as §1
# ScLsb1 = molecular target: ScLsb1
# Method in brief: as §1
# ScLsb2 = molecular target: ScLsb2
# Method in brief: as §1
# ScLsb3 = molecular target: ScLsb3
# Method in brief: as §1
# ScLsb4 = molecular target: ScLsb4
# Method in brief: as §1
# ScMyo3 = molecular target: ScMyo3
# Method in brief: as §1
# ScMyo5 = molecular target: ScMyo5
# Method in brief: as §1
# ScNbp2 = molecular target: ScNbp2
# Method in brief: as §1
# ScPex13 = molecular target: ScPex13
# Method in brief: as §1
# ScRvs167 = molecular target: ScRvs167
# Method in brief: as §1
# ScSho1 = molecular target: ScSho1
# Method in brief: as §1
# ScSla1-D1-D2 = molecular target: ScSla1-D1-D2
# Method in brief: as §1
# ScSla1-D3 = molecular target: ScSla1-D3
# Method in brief: as §1
# SpAbp1-D1 = molecular target: SpAbp1-D1
# Method in brief: as §1
# SpBbc1 = molecular target: SpBbc1
# Method in brief: as §1
# SpBzz1-D1 = molecular target: SpBzz1-D1
# Method in brief: as §1
# SpBzz1-D2 = molecular target: SpBzz1-D2
# Method in brief: as §1
# SpCyk3 = molecular target: SpCyk3
# Method in brief: as §1
# SpHof1 = molecular target: SpHof1
# Method in brief: as §1
# SpHof1-2 = molecular target: SpHof1-2
# Method in brief: as §1
# SpHof1-3 = molecular target: SpHof1-3
# Method in brief: as §1
# SpHse1 = molecular target: SpHse1
# Method in brief: as §1
# SpLsb1 = molecular target: SpLsb1
# Method in brief: as §1
# SpLsb4 = molecular target: SpLsb4
# Method in brief: as §1
# SpMyo1 = molecular target: SpMyo1
# Method in brief: as §1
# SpNbp2 = molecular target: SpNbp2
# Method in brief: as §1
# SpPex13 = molecular target: SpPex13
# Method in brief: as §1
# SpRvs167 = molecular target: SpRvs167
# Method in brief: as §1
# SpSla1-D1-D2 = molecular target: SpSla1-D1-D2
# Method in brief: as §1
# SpSla1-D3 = molecular target: SpSla1-D3
# Method in brief: as §1
binder,measurement,setting,value
PSTMDFPKLPSFQNS,SPOT peptide array binding signal intensity,AgAbp1,3
same,SPOT peptide array binding signal intensity,AgBbc1,10.5
same,SPOT peptide array binding signal intensity,AgBem1-D1,88.5
same,SPOT peptide array binding signal intensity,AgBzz1-D1,13
same,SPOT peptide array binding signal intensity,AgBzz1-D2,≤ 0
same,SPOT peptide array binding signal intensity,AgCyk3,≤ 0
same,SPOT peptide array binding signal intensity,AgFus1,347
same,SPOT peptide array binding signal intensity,AgHof1,63.2
same,SPOT peptide array binding signal intensity,AgHse1,198
same,SPOT peptide array binding signal intensity,AgLsb1,0.5
same,SPOT peptide array binding signal intensity,AgLsb4,6
same,SPOT peptide array binding signal intensity,AgMyo5,13.5
same,SPOT peptide array binding signal intensity,AgNbp2,179
same,SPOT peptide array binding signal intensity,AgRvs167,3.5
same,SPOT peptide array binding signal intensity,AgSho1,376
same,SPOT peptide array binding signal intensity,AgSla1-D1-D2,≤ 0
same,SPOT peptide array binding signal intensity,AgSla1-D3,0.5
same,SPOT peptide array binding signal intensity,CaAbp1-D1,0.5
same,SPOT peptide array binding signal intensity,CaAbp1-D2,43.5
same,SPOT peptide array binding signal intensity,CaBbc1,34.5
same,SPOT peptide array binding signal intensity,CaBem1-D1,54
same,SPOT peptide array binding signal intensity,CaBzz1-D1,85
same,SPOT peptide array binding signal intensity,CaBzz1-D2,57.5
same,SPOT peptide array binding signal intensity,CaCyk3,8
same,SPOT peptide array binding signal intensity,CaFus1,1020
same,SPOT peptide array binding signal intensity,CaHof1,1
same,SPOT peptide array binding signal intensity,CaHse1,156
same,SPOT peptide array binding signal intensity,CaLsb1,0.5
same,SPOT peptide array binding signal intensity,CaLsb4,390
same,SPOT peptide array binding signal intensity,CaMyo5,95.5
same,SPOT peptide array binding signal intensity,CaNbp2,340
same,SPOT peptide array binding signal intensity,CaRvs167,33.3
same,SPOT peptide array binding signal intensity,CaRvs167-3,6.5
same,SPOT peptide array binding signal intensity,CaSho1,1290
same,SPOT peptide array binding signal intensity,CaSla1-D1-D2,136
same,SPOT peptide array binding signal intensity,CaSla1-D3,157
same,SPOT peptide array binding signal intensity,ScAbp1,3
same,SPOT peptide array binding signal intensity,ScBbc1,≤ 0
same,SPOT peptide array binding signal intensity,ScBem1-D1,≤ 0
same,SPOT peptide array binding signal intensity,ScBzz1-D1,2
same,SPOT peptide array binding signal intensity,ScBzz1-D2,10.5
same,SPOT peptide array binding signal intensity,ScCyk3,5
same,SPOT peptide array binding signal intensity,ScFus1,414
same,SPOT peptide array binding signal intensity,ScHof1,88.2
same,SPOT peptide array binding signal intensity,ScHse1,130
same,SPOT peptide array binding signal intensity,ScLsb1,11
same,SPOT peptide array binding signal intensity,ScLsb2,≤ 0
same,SPOT peptide array binding signal intensity,ScLsb3,184
same,SPOT peptide array binding signal intensity,ScLsb4,140
same,SPOT peptide array binding signal intensity,ScMyo3,28.5
same,SPOT peptide array binding signal intensity,ScMyo5,10.5
same,SPOT peptide array binding signal intensity,ScNbp2,252
same,SPOT peptide array binding signal intensity,ScPex13,221
same,SPOT peptide array binding signal intensity,ScRvs167,11.3
same,SPOT peptide array binding signal intensity,ScSho1,528
same,SPOT peptide array binding signal intensity,ScSla1-D1-D2,60
same,SPOT peptide array binding signal intensity,ScSla1-D3,290
same,SPOT peptide array binding signal intensity,SpAbp1-D1,≤ 0
same,SPOT peptide array binding signal intensity,SpBbc1,≤ 0
same,SPOT peptide array binding signal intensity,SpBzz1-D1,205
same,SPOT peptide array binding signal intensity,SpBzz1-D2,10.5
same,SPOT peptide array binding signal intensity,SpCyk3,1
same,SPOT peptide array binding signal intensity,SpHof1,30.2
same,SPOT peptide array binding signal intensity,SpHof1-2,72.2
same,SPOT peptide array binding signal intensity,SpHof1-3,18
same,SPOT peptide array binding signal intensity,SpHse1,289
same,SPOT peptide array binding signal intensity,SpLsb1,≤ 0
same,SPOT peptide array binding signal intensity,SpLsb4,658
same,SPOT peptide array binding signal intensity,SpMyo1,91.5
same,SPOT peptide array binding signal intensity,SpNbp2,130
same,SPOT peptide array binding signal intensity,SpPex13,38
same,SPOT peptide array binding signal intensity,SpRvs167,59
same,SPOT peptide array binding signal intensity,SpSla1-D1-D2,4
same,SPOT peptide array binding signal intensity,SpSla1-D3,133
